Screening results: PubChem BioAssay, several laboratories
pPAFAH inh – inhibitors of human plasma PAF acetylhydrolase (pPAFAH); Q13093; recombinant pPAFAH, FP-rhodamine probe fluorescence polarization; inhibition, % at 3.39 µM; actives 1.5% (n = 330,000);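 active = inhibition above the mean inhibition across the screen plus 3 SD, cut at about 25% in these data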;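 also: inhibitors block binding of the rhodamine activity-based probe so polarization drops; 0% = enzyme with DMSO and 100% = wells lacking pPAFAH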
PAFAH1B3 FP inh – blocks human PAF acetylhydrolase 1B catalytic subunit 3; AID 492972; actives 0.28% (n = 340,000); inhibition, % at 3.39 µM; recombinant PAFAH1B3, FP-rhodamine probe, fluorescence polarization; Q15102;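 active = inhibition above the screen-wide average of all tested compounds plus 3 SD, cut at about 25% in these data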;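 also: 0% = enzyme with DMSO only and 100% = wells lacking PAFAH1B3 protein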
PfM18AAP inh – blocks P. falciparum M18 aspartyl aminopeptidase; recombinant PfM18AAP, H-Glu-NHMec fluorogenic cleavage; inhibition, % at 7.35 µM; actives 1.2% (n = 290,000); AID 1822;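 active = inhibition above the campaign mean inhibition over all tested compounds plus 3 SD, cut at about 28% in these data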;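 also: 0% = plate median of test compound wells and 100% = 2 mM ZnCl2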
DSG3 Ab inh – human desmoglein-3 autoantibody binding inhibition; DSG3-coupled beads, scFv-anti-DSG3-GFP binding, flow cytometry; hits give low values; actives 0.48% (n = 310,000); binding (percent of control), % at 10 µM; P32926;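 active = binding more than 3 SD below its plate's average and above zero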;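 also: hits lower antibody fragment binding to DSG3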
PAFAH2 FP inh – inhibitors of human PAFAH2. Q99487. inhibition, % at 3.39 µM. actives 0.99% (n = 340,000). AID 492956. recombinant PAFAH2, FP-rhodamine activity probe, fluorescence polarization;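 active = inhibition above the mean over all tested compounds plus 3 SD, cut at about 30% in these data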;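 also: inhibitors block probe labeling of enzyme so polarization drops; 0% = enzyme with DMSO and 100% = wells lacking PAFAH2 protein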
PAFAH1B2 FP inh – PAFAH1B2 (human) inhibition; P68402; recombinant PAFAH1B2, FP-rhodamine activity probe, fluorescence polarization; inhibition, % at 3.39 µM; actives 1.2% (n = 340,000); AID 492953;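 active = inhibition above the mean of all tested compounds plus 3 SD, cut at about 24% in these data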;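 also: 0% = enzyme with DMSO and 100% = wells lacking PAFAH1B2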
PAFAH1B3 confirm – PAFAH1B3 (human) inhibition, confirmed; shares compounds with PAFAH1B3 FP inh; actives 30% (n = 390); inhibition, % at 3.39 µM; recombinant PAFAH1B3, FP-Rh activity-based probe, fluorescence polarization;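 active = average inhibition over triplicate runs above the hit cutoff set in the earlier primary screen, cut at about 25% in these data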;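 also: 0% = enzyme with DMSO and 100% = wells lacking PAFAH1B3 protein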
* = called active by the depositor; · = not tested or not shown. Sampled rows, rich in hits. Any-hit rate of the full collection: about 3.8%.

SMILES | pPAFAH inh | PAFAH1B3 FP inh | PfM18AAP inh | DSG3 Ab inh | PAFAH2 FP inh | PAFAH1B2 FP inh | PAFAH1B3 confirm
CCC(C)NC(=O)c1c(N)n(CCCOC)c2nc3ccccc3nc12 (stereo unspecified) | 18 | 62* | 3 | 98 | 9 | 18 | 19
COC(=O)C1=C(C(=O)OC)C2OC1c1cc3ccccc3cc12 | · | 4 | · | 91 | 4 | 1 | ·
CCc1ccc2c(CN3CC=C(c4ccccc4)CC3)cc(=O)oc2c1 | 2 | 27* | 4 | 105 | -3 | 2 | 6
CCN(CC)c1ccc(/C=C2\C(=O)NC(=O)N(Cc3ccco3)C2=O)cc1 | 6 | -11 | 12 | 165 | 13 | -6 | ·
Oc1cccc2nc3ccccc3nc12 | 12 | 35* | 0 | · | 14 | 2 | 10
COc1cc2c(cc1O)[C@@H]1Cc3ccc(OC)c(O)c3CN1CC2 | 0 | 37* | · | 113 | 6 | 8 | 11
CCCCn1c(NS(=O)(=O)c2ccccc2)c(C(=O)OCC)c2nc3ccccc3nc21 | 18 | 51* | 12 | 107 | 14 | 24 | 5
C[C@H](CO)N1C[C@H](C)[C@@H](CN(C)C(=O)Oc2ccc3ccccc3c2)OCc2cn(nn2)CCCC1=O | · | · | · | 101 | · | · | ·
C[C@]12CCC3C(CC[C@H]4C[C@H](O)CC[C@]34C)C1C[C@H](O)[C@@H]2O (stereo partly specified) | -1 | 4 | · | 93 | -3 | 0 | ·
